Screens (PubChem)
ClpP mod: qHTS Assay for Activators of ClpP | purified B. subtilis ClpP, FRET peptide cleavage, 20 min | Potency, µM (titrated, usually from 57.5 µM) | 1.9% of 340,000 active | AID 651965, 2013; active means well fitted falling curve with a large enough effect; inconclusive means small, poorly fitted or top-dose-only effect; inactive means no such curve, though single readings can be large or run the other way; further: the source files actives as falling curves though it sought activators and does not explain the sign; nearly all actives have a fitted effect of over 65% in size
Target sequence (P80244 whole entry, looked up): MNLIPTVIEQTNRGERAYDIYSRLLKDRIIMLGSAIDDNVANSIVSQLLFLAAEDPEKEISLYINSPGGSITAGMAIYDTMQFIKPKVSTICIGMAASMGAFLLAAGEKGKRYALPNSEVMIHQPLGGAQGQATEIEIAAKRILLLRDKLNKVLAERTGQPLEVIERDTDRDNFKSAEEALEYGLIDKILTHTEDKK
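FRET quenching reversal measured ClpP activation: 10 microg/mL B. subtilis ClpP at pH 8 with the FRET-FV decapeptide, read at 430 nm after 320 nm excitation. The 20-min minus 0-min signal was scaled between DMSO/no-enzyme wells and ADEP (5.8 microM final).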
Epigenetic reg: epigenetic control regulation, reporter derepression; murine LDR cells, GFP reporter derepression, 30 h; Potency, µM (top dose mostly 53.9 µM), hits mostly activators; 0.2% of 280,000 active; AID 1865; further: nearly all actives have a fitted effect of over 60% in size
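Murine LDR cells bearing a silenced CMV-driven GFP reporter were exposed to compound for 30 h at 37 C. After PBS washes, GFP-positive cells (20-120 um objects) counted by laser-scanning microplate cytometry.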
RORgamma inh: inhibitors of mouse ROR gamma transcriptional activity; P51450; Drosophila S2 Gal4-RORgamma UAS-luciferase reporter, 20 h; Potency, µM (highest dose often 53.6 µM), most hits filed as inhibitors; 5.4% of 310,000 active; AID 2551; further: nearly all actives have a fitted effect of over 60% in size
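Using a luciferase readout, inhibitors were identified by reduced reporter activity in Drosophila cells coexpressing a copper-inducible Gal4–ROR gamma fusion and UAS-driven Photinus luciferase, incubated 20 hr after 700 uM copper sulfate.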
VP16 counter: inhibits Gal4-VP16 luciferase reporter, ROR gamma counter-screen; 3.5% of 310,000 active; AID 2546; Potency, µM (doses to about 53.6 µM), hits mostly inhibitors; Drosophila S2 Gal4-VP16 UAS-luciferase, luminescence, 20 h;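 further: Gal4-VP16 expression switched on by copper sulfate through the metallothionein promoter; nearly all actives have a fitted effect of over 50% in size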
PINK1 expr mod: PINK1 expression modulation | PINK1 immunofluorescence, high-content cytometry, 24 h | Potency, µM (highest dose often 76.6 µM), usual class: activators | 0.2% of 410,000 active; active means well fitted activation curve with a large enough effect; inconclusive means small, poorly fitted or top-dose-only effect; cell line not stated here; further: nearly all actives have a fitted effect of over 65% in size
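Compound titrations (5 concentrations, 24 h) on a stable cell line; DMSO and CCCP controls. Endpoint: fixed-cell PINK1 immunofluorescence with mitochondrial, cell and nuclear markers, scanned by microplate cytometer.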
Sfp PPTase inh: blocks B. subtilis Sfp PPTase activity; Q9F4F7; Biochemical Sfp PPTase activity, qHTS; Potency, µM, hits mostly inhibitors; 3.5% of 310,000 active;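 further: the enzyme is Sfp with the accession as filed and its product quenches rhodamine fluorescence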
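Reaction rates are the 30-min fluorescence difference (ex 525, em 598 nm) in wells containing 15 nM Sfp, 5 uM rhodamine-CoA and 12.5 uM BHQ-2-YbbR at pH 7.6 with 10 mM MgCl2.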
Hits are given with their value; 0 = inactive; ? = inconclusive; - = no result given. The list is not random: actives were taken first. Their share in the collection is about 8.1%. Unless noted, the call rests on the fitted dose curve; in most records, active means well fitted curve in the direction sought with a large enough effect; inconclusive means small, poorly fitted or top-dose-only effect, or another doubt; inactive means no such curve, though single readings can be large; an effect the other way counts as inactive or inconclusive.

SMILES | ClpP mod | Epigenetic reg | RORgamma inh | VP16 counter | PINK1 expr mod | Sfp PPTase inh
COCCN=C1Sc2nc3cc(C)c(C)cc3cc2CN1Cc1cccs1 | - | 0 | 0 | 0 | 0 | ?
CC(=O)N1CCc2cc(Br)cc(S(=O)(=O)N3CCN(c4cccc(C(F)(F)F)c4)CC3)c21 | 0 | 0 | - | - | 0 | -
O=C(CCc1ccccc1)NCCSCc1c(F)cccc1Cl | 0 | 0 | ? | 7.9µM | 0 | 0
CCc1cc(-c2n[nH]c(C)c2-c2nc3ccccc3s2)c(O)cc1OCC(=O)NN | 0 | ? | 0 | 0 | 0 | 0
C/C(=N\NC(=O)c1cc(-c2cccnc2)nc2ccccc12)c1ccc(O)cc1O | 0 | 0 | 0.63µM | 0.56µM | 0 | 0
CCOc1c(Cl)cc(/C=N/NC(N)=S)cc1OC | - | 0 | 7.1µM | 16µM | 0 | 0
NNc1nc(-c2ccccc2Cl)c2cc(Br)ccc2n1 | 0 | - | 11.2µM | ? | 0 | ?
CCc1nnc(NC(=O)CSc2nccn2-c2ccccc2)s1 | 0 | 0 | 0 | 0 | 0 | 0
Cc1ccc(/C(O)=C2/C(=O)C(=O)N(CCN3CCOCC3)C2c2ccccn2)cc1 (stereo not drawn) | 0 | 0 | 0 | 0 | 0 | 56.2µM
c1ccc2[nH]cnc2c1 | 0 | - | 0 | 0 | 0 | -
O=c1oc(/C=C/c2ccc([N+](=O)[O-])s2)nc2ccccc12 | 0 | - | - | - | 40µM | 0
O=S(=O)(Nc1cccc2cccnc12)c1ccc(Br)cc1 | - | - | 0.562µM | 1.26µM | - | 0
